# Rows were chosen to be rich in hits. Some 2.4% of all compounds tested hit in one or more screens of this group.
# Pol eta inh-1: qHTS for Inhibitors of Polymerase Eta. recombinant Pol eta, fluorescent DNA replication assay. AID 588591, 2011. DNA polymerase eta (Homo sapiens), Q9Y253. Potency, µM (doses to about 114 µM), for inactives: at the highest dose activity change, negative = inhibition, hits mostly inhibitors. 390,000 tested, 1.2% active; also: potency is read from the fitted curve at half-maximal effect; % is scaled to controls: 0 for no effect and ±100 for the full control effect
#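 Pol eta (10 nM) was preincubated with compounds for 15 min at room temperature, after which fluorescent replication substrate (50 nM final) was added to start the reaction. Fluorescence was read kinetically at 0 and 10 min.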
# Pol kappa inh-1: qHTS for Inhibitors of Polymerase Kappa. Potency, µM (titrated, usually from 107 µM), without a hit: at the top dose activity, negative = inhibition, hits mostly inhibitors. DNA polymerase kappa (Homo sapiens), Q9UBT6. AID 588579, 2011. purified Pol kappa, fluorescent DNA synthesis assay, 10 min. 400,000 tested, 0.53% active; also: potency is read from the fitted curve at half-maximal effect; % is scaled to controls: 0 for no effect and ±100 for the full control effect
#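 Readout: fluorescence, taken kinetically at 0 and 10 min. Conditions: 10 nM Pol kappa, 15 min RT compound preincubation, 50 nM substrate final. Controls: enzyme-free buffer wells.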
# FEN1 inh: qHTS Assay for the Inhibitors of Human Flap endonuclease 1 (FEN1) | P39748 | Recombinant FEN1 flap cleavage, fluorescence, 15 min | Potency, µM (top dose mostly 114 µM), inactives show at the top dose activity change, negative = inhibition, hits mostly inhibitors | 390,000 tested, 0.35% active; also: potency is read from the fitted curve at half-maximal effect; % is scaled to controls: 0 for no effect and ±100 for the full control effect; nearly all actives have a fitted effect of over 65% in size
# Target sequence (P39748 whole entry, looked up): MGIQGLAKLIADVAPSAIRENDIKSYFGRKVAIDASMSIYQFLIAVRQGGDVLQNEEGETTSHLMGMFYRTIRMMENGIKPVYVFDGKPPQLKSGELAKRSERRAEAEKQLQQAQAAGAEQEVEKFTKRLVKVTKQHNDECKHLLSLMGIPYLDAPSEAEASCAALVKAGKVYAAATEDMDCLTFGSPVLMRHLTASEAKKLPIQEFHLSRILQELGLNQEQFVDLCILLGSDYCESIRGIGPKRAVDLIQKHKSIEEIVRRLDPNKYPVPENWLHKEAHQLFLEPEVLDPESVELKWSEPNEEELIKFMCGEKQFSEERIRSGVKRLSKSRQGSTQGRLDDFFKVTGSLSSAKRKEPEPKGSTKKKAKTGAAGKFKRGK
#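 Quantitative HTS format: each compound was titrated, incubated with 10 nM nuclease for 15 min at room temperature, then challenged with flap substrate at 50 nM final. Signal change over 15 min gave concentration–effect curves.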
# Pol beta inh: qHTS Assay for Inhibitors of DNA Polymerase Beta; P06746; Pol beta primer extension/strand displacement, fluorescence kinetic; Potency, µM (doses to about 114 µM), inactives show top-dose activity change, negative = inhibition, most hits filed as inhibitors; 340,000 tested, 1.3% active; also: potency is read from the fitted curve at half-maximal effect; % is scaled to controls: 0 for no effect and ±100 for the full control effect
#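 10 nM enzyme + cpd, 15 min RT; start with substrate 50 nM final; read 0 min and after 10 min RT. Corrected, normalized data; 4-parameter Hill curve fit.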
# WRN inhibitor: qHTS for Inhibitors of WRN Helicase; WRN helicase unwinding, fluorescent forked duplex, kinetic; 360,000 tested, 0.46% active; AID 651768, 2012; Potency, µM (series often up to 114 µM), for inactives: top-dose activity change, negative = inhibition, hits mostly inhibitors; also: potency is read from the fitted curve at half-maximal effect; % is scaled to controls: 0 for no effect and ±100 for the full control effect; nearly all actives have a fitted effect of over 55% in size
#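 Primary qHTS, 1536-well format. 20 nM WRN + compound, 15 min RT; start with 100 nM forked fluorophore/quencher duplex, 2 mM ATP (final); kinetic read ex 525/em 598 nm.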
# Pol iota inh: qHTS for Inhibitors of Polymerase Iota | Pol iota fluorescent replication assay, 10 min | Potency, µM (doses to about 115 µM), for inactives: at the top dose activity, negative = inhibition, most hits filed as inhibitors | 390,000 tested, 1% active; also: potency is read from the fitted curve at half-maximal effect
#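 Fluorescent replication assay read twice, at 0 min and 10 min after adding 50 nM (final) substrate. Enzyme (10 nM) and compounds were first incubated 15 min at room temperature; enzyme-free buffer wells were negative controls.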
# GALK confirm: Confirmation Assay for Inhibitors of Human Galactokinase (GALK). 150 tested, 70% active. Potency, µM (series often up to 115 µM), for the others: at the top dose activity, negative = inhibition, usual class: inhibitors. shares compounds with Pol eta inh-1. purified GALK, Kinase-Glo ATP depletion luminescence
# Target sequence (P51570 whole entry, looked up): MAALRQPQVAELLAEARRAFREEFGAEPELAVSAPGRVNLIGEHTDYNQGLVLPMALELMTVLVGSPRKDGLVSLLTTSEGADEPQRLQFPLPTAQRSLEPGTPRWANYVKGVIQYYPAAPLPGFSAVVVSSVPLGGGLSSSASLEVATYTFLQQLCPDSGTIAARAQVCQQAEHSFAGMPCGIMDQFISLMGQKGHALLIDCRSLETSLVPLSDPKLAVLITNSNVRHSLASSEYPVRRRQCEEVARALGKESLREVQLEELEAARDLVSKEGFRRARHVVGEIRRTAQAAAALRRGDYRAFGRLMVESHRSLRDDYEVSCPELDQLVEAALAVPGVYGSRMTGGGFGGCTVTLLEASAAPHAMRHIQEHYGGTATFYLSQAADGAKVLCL
# Redox cycling: Confirmatory Assay for Inhibitors of Human Galactokinase (GALK): Phenol-HRP redox assay counterscreen. Phenol red-HRP H2O2 redox cycling, absorbance 600 nm. shares compounds with Pol eta inh-1. Potency, µM (doses to about 115 µM), inactives show at the highest dose activity change, negative = H2O2 signal, most hits filed as inhibitors. 150 tested, 40% active
# HEK293 tox: Secondary Assay for Inhibitors of Human Galactokinase (GALK): HEK-293 Cell Viability Assay. shares compounds with Pol eta inh-1. HEK-293 viability, ATP luminescence (CellTiter-Glo), 24/48 h. Potency, µM (doses to about 46.1 µM), for inactives: top-dose activity change, negative = cytotoxicity, hits mostly inhibitors. 170 tested, 10% active; also: potency is read from the fitted curve at half-maximal effect; % is scaled to controls: 0 for no effect and ±100 for the full control effect
# Pol kappa inh-2: qHTS for Inhibitors of Polymerase Kappa: Confirmatory Assay for Cherry-picked Compounds; 920 tested, 76% active; purified Pol-kappa, fluorescent strand-displacement substrate; AID 720501, 2013; shares compounds with Pol eta inh-1; Potency, µM, usual class: inhibitors; also: potency is read from the fitted curve at half-maximal effect
# Pol eta inh-2: qHTS for Inhibitors of Polymerase Eta: Confirmatory Assay for Cherry-picked Compounds | shares compounds with Pol eta inh-1 | Pol eta primer extension, TAMRA/BHQ fluorescence, 10 min | Potency, µM, hits mostly inhibitors | 2,600 tested, 64% active | AID 720502, 2013; also: potency is read from the fitted curve at half-maximal effect
# * hit, by the source's call; u = inconclusive; x = not tested or not shown; [ ] = remark or other dose. Calls follow the shape of the dose curve; as a rule, active = well fitted curve in the direction sought with a large enough effect; inconclusive = small, poorly fitted or top-dose-only effect, or another doubt; inactive = no such curve, though single readings can be large; an effect the other way counts as inactive or inconclusive.
SMILES,Pol eta inh-1,Pol kappa inh-1,FEN1 inh,Pol beta inh,WRN inhibitor,Pol iota inh,others
N=C1/C(=C\c2ccc(SCc3ccco3)o2)C(=O)N=C2SC=NN12,14.1µM*,50.1µM*,u,39.8µM*,56.2µM*,u,Pol eta inh-2=53.6*
COc1cc(/C=C2\C(=N)N3N=C(S(=O)(=O)CC(C)C)SC3=NC2=O)ccc1OC(=O)c1ccco1,x,x,x,-22.2%,x,x,GALK confirm=26.6µM*;Redox cycling=-3.7%;HEK293 tox=3.4%
O=C(Cn1ncn2nc(-c3cccs3)cc2c1=O)NCc1ccccc1Cl,-12.3%,-17.9%,15.1%,2.1%,x,-26.7%,
Cc1oc(/N=C/c2cccc3ccccc23)c(C#N)c1C,25.1µM*,u,-23.4%,16.1%,u,22.4µM*,Pol eta inh-2=47.8*
CC1NC(=O)c2cc3ccccc3cc2-n2c1nc1ccc(F)cc1c2=O (configuration not stated),-14.4%,x,x,x,5.0%,x,
COc1ccc(C(=O)NCCn2cc(SCc3c(F)cccc3Cl)c3ccccc32)cc1,-12.1%,-17.0%,-18.5%,0.0%,x,0.6%,
CN(C)[C@H]1CCN([C@@H]2CS(=O)(=O)N[C@H]2COCc2ccccc2)C1,x,x,x,x,6.5%,x,
COc1cc(C=c2c3ccccc3n3c2cc(-c2ccccc2)[n+]3C)cc(OC)c1OC,-12.1%,-6.0%,u,x,-1.0%[11.6 µM],u,
O=C1C=CC(=O)N1c1cccc2cccnc12,28.2µM*,89.1µM*,-5.1%,x,u,u,Pol kappa inh-2=u;Pol eta inh-2=75.7*
O=C(O)c1cc(NN=C2c3ccccc3-c3ccccc32)ccc1Cl,22.4µM*,u,u,50.1µM*,u,u,Pol eta inh-2=37.9*
O=C(CCCN1C(=O)/C(=C/c2cccs2)SC1=S)Nc1cc([N+](=O)[O-])ccc1O,-16.6%,-16.2%,-11.2%,1.5%,-9.0%,29.5%,
CCOC(=O)c1c(NC(=O)CSc2nnnn2-c2ccccc2)sc2c1CCC(C)C2 (configuration not stated),-21.9%,-2.9%,-16.6%,19.3%,-7.4%,21.7%,
O=c1c2c3c(sc2n(Cc2ccccc2F)c(=O)n1-c1ccc(Cl)cc1)CCCC3,-18.3%,-7.0%,1.6%,0.5%,x,-2.6%,
O=C1NC(=O)C([N+](=O)[O-])=C(O)C1=O,-8.7%,x,x,x,9.5%,x,
O=[N+]([O-])c1ccc(S(=O)(=O)NN=CCCc2ccccc2)cc1,2.3%,-10.9%,0.0%,x,-17.3%,66.0%,
CC(C)NC(=O)N(C)C[C@@H]1OCc2cnnn2CCCC(=O)N([C@H](C)CO)C[C@H]1C,-8.8%,x,x,x,-3.0%,x,
CCOc1ccc2[nH]c(=O)c(C(c3nnnn3Cc3ccco3)N3CCN(C)CC3)cc2c1 (configuration not stated),-20.2%,8.6%,1.5%,1.7%,4.4%,68.3%,GALK confirm=-5.8%;Redox cycling=3.3%;HEK293 tox=0.5%
Cn1c(SCC(=O)NCc2ccco2)nc2ccccc2c1=O,-1.7%,-9.9%,-7.4%,38.9%,1.3%,26.1%,
O=C(O)CNC(=O)CC1S/C(=N/N=C2/NC(=O)CS2)NC1=O (configuration not stated),44.7µM*,-26.2%,-1.8%,-1.9%,-10.8%[57.1 µM],u,Pol kappa inh-2=u
O=C1NC(=S)NC1=Cc1ccco1,12.6µM*,u,44.7µM*,x,-118.1%,u,Pol kappa inh-2=33.6*;Pol eta inh-2=75.7*
Cc1cccc(Oc2ccc3c(c2)Oc2ccccc2NC3=O)c1,50.1µM*,u,-21.3%,12.6µM*,x,70.8µM*,Pol eta inh-2=u
NNc1cc([N+](=O)[O-])cc2c1C(=O)N(Cc1ccccc1)S2=O (configuration not stated),44.7µM*,79.4µM*,-21.1%,u,-10.3%[57.1 µM],35.5µM*,Pol kappa inh-2=u;Pol eta inh-2=u
Cc1[nH]c2ccccc2c1/C=N/Nc1cccc(C(=O)O)c1,56.2µM*,u,-20.1%,u,-12.3%,u,Pol eta inh-2=u
Cc1ccccc1NC(=O)c1sc2nc3c(cc2c1N)CCCC3,x,6.1%,17.1%,-1.7%,x,44.5%,
COC(=O)c1ccc(NC(=O)C(=O)NCCc2sc3nc(-c4ccc(OC)cc4)nn3c2C)cc1,14.7%,-11.8%[60.1 µM],20.5%,-9.4%,x,7.0%,
O=C(Cn1c(=O)n(Cc2ccccc2)c(=O)c2sc3ccccc3c21)Nc1ccc(F)cc1,1.5%,-7.1%,2.8%,u,x,3.0%,
CCC1=NN2C(=N)/C(=C/c3ccc(OS(=O)(=O)c4ccc(C)cc4)c(OC)c3)C(=O)N=C2S1,u,-29.8%,-8.3%,u,-10.4%[11.6 µM],u,Pol eta inh-2=u
C[C@@H](O)[C@H]1C(=O)N2C(C(=O)O)=C(SCCN=CN)C[C@H]12,x,-7.9%[60.1 µM],x,x,x,x,
CC1CCCCN1C(=O)Cn1ncc2c3ccccc3n(Cc3ccccc3F)c2c1=O (configuration not stated),-10.3%,-0.1%,-22.3%,12.7%,x,23.9%,
